PfHsp40 rescue – compounds rescuing yeast from Plasmodium falciparum HSP40 toxicity. growth rescue, % at 12.5 µM. 0.68% of 340,000 active. S. cerevisiae expressing PfHsp40, growth rescue, ATP luminescence; in the data active = growth rescue above about 28%, passing the limit was not always enough;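 also: yeast W303a lacking pdr1 and pdr3 grown in galactose medium; growth measured after three days at 30 °C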
Mtb betalactam – beta-lactam sensitization of Mtb H37Rv | M. tuberculosis H37Rv growth with meropenem, percent inhibition | inhibition, % at 25 µM | 0.27% of 330,000 active | AID 434955; call rule not given here;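 also: growth measured after seven days incubation then overnight dye step; 0% = bacteria only wells and 100% = bacteria with antibiotic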
CCHF vOTU inh-1 – CCHFV vOTU protease inhibition; inhibition, % at 11.5 µM; 0.55% of 370,000 active; Pep-AMC fluorescence; also: 0% = vehicle wells with enzyme and 100% = no enzyme wells
RecA intein inh – blocks M. tuberculosis RecA intein splicing; cell-free RecA intein splicing, fluorescence; AID 2221; 0.75% of 290,000 active; P9WHJ3; inhibition, % (no concentration beside the values); in the data active = inhibition above about 30%;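 also: 0% = vehicle wells and 100% = reference inhibitor control wells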
Target sequence (P9WHJ3 whole entry, looked up): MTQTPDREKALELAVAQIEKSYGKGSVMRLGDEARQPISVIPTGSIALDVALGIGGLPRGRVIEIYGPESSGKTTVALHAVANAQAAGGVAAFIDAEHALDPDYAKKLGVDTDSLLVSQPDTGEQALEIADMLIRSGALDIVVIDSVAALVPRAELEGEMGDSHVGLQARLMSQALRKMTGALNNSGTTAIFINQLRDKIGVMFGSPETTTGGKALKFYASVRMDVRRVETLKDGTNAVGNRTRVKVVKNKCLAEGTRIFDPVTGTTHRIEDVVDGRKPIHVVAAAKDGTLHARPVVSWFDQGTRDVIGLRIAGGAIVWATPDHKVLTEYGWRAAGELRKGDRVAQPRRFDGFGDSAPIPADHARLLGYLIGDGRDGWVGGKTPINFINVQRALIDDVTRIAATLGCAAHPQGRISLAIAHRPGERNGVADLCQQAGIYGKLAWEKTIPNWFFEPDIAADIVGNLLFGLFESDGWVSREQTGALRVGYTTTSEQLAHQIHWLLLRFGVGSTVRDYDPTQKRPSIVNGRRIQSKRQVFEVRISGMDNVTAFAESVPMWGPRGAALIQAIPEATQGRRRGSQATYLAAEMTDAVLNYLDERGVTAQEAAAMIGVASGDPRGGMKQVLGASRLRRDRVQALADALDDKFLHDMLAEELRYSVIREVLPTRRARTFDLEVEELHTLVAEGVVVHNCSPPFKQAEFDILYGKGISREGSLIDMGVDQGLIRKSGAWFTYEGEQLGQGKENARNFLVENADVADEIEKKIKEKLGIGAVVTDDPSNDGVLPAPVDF
Mtb hypoxia inh – reduces hypoxia-regulated biosensor signal in M. tuberculosis | M. tuberculosis hypoxia-regulated fluorescent reporter, fluorescence | fluorescence inhibition, % (no concentration beside the values) | 0.1% of 300,000 active | AID 1159583; in the data active = fluorescence inhibition mostly above about 23%, no sharp cut-off; inactive = mostly below about 17%
CCHF vOTU inh-2 – confirmation of CCHF virus vOTU protease inhibitors | 17% of 1,900 active | inhibition, % at 11.5 µM | shares compounds with CCHF vOTU inh-1 | Recombinant CCHFV vOTU, Pep-AMC fluorescence
Active calls of the source: *; i = inactive; . = no result given; ! = not active in a repeat. In the library only some 1.7% were active in any assay of this set; here they are far more common. Rule as the data show it, unless noted: active = inhibition above about 30%; inactive = the rest.

SMILES | PfHsp40 rescue | Mtb betalactam | CCHF vOTU inh-1 | RecA intein inh | Mtb hypoxia inh | CCHF vOTU inh-2
CC1=C(/C=C/C(C)=C/C=C/C(C)=C/C(=O)Nc2ccc(O)cc2)C(C)(C)CCC1 | 1 | 100 | 34*! | . | . | 6
O=C1CN(C(=O)COC(=O)CNC(=O)c2ccc(Br)o2)c2ccccc2N1 | 0 | -12 | 14 | 3 | -20 | .
O=C(CC=NOCc1ccc(Cl)cc1Cl)c1ccc(Cl)cc1 | . | . | . | . | 5 | .
CC1Cc2nc(SCC(N)=O)n(C)c(=O)c2S1 (stereo unspecified) | -1 | 3 | 32* | -2 | 12 | -9
COc1cccc(-c2cc(C(F)(F)F)nc(-n3cc(C)cn3)n2)c1 | 0 | 6 | 35* | -10 | -6 | -9
CCC(/C=C1\Sc2ccc(OC)cc2N1CCO)=C\c1sc2ccc(OC)cc2[n+]1CCO | 3 | 96 | 3 | . | . | .
CCCCCCCCC(=O)NC(NC(=S)N1CCOCC1)C(Cl)(Cl)Cl (stereo unspecified) | 1 | 1 | 36* | -2 | 7 | -6
CC(=O)N(/N=C1\Sc2ccccc2C1=O)c1cccc(C)c1 | 1 | 34 | 36* | 8 | . | 37*
CCOC(=O)C1=NN(N=O)C2(CC(=O)N(c3cc(C)cc(C)c3)C2=O)C1 (stereo unspecified) | 0 | 3 | 0 | -2 | 4 | .
O=C(NCCCO)c1ccc2nc(-c3ccco3)c(-c3ccco3)nc2c1 | 0 | . | 40* | . | 10 | 55*
O=C(CC1S/C(=N/N=C/c2ccco2)NC1=O)Nc1cccc(Cl)c1Cl (stereo unspecified) | 0 | -1 | 33* | 2 | . | -7
O=c1oc2cc(O)c(Cl)cc2c2ccccc12 | 4 | 65 | 30* | -4 | 6 | -7
CCCCCCCCN1C(=O)[C@@H](CC(=O)NCCCOCCCC)C[C@@]2(C(=O)OC)C1=C[C@H](C(C)C)O[C@@H]2C1CC1 | . | . | 35* | . | . | 37*
CCn1c(SCC(=O)NN=Cc2c[nH]c3ccccc23)nnc1-c1ccc(C)cc1 | . | . | . | . | 0 | .
O=C1C(NS(=O)(=O)c2ccc(Br)cc2)=C(N2CCCCC2)C(=O)c2ccccc21 | -1 | 4 | 33* | 12 | -9 | 6
COC(=O)C1=C(c2cc3ccccc3s2)CC2CCC1N2C(=O)N1CCOCC1 (stereo unspecified) | . | . | . | . | 0 | .
CC(NC(=O)c1nc[nH]c1C(=O)NC(c1ccccc1)c1ccccc1)C(=O)OC(C)(C)C (stereo unspecified) | . | . | . | . | 2 | .
O=C(Cn1cnc2c(nnn2Cc2ccccc2F)c1=O)NCC1CCCO1 (stereo unspecified) | -1 | -5 | 1 | -2 | -1 | .
CCOC(=O)C1C2COc3ccccc3C2N2C(=O)N(c3ccc(F)cc3)C(=O)[C@@]12C (stereo partly specified) | . | . | . | . | 7 | .
CCCCNC(=O)c1ccc2nc(-c3ccco3)c(-c3ccco3)nc2c1 | 1 | 1 | 48* | -1 | 11 | 8
COC(=O)c1ccc(C(NC(=O)OCc2ccccc2)C(F)=CC(C)C(=O)O)cc1 (stereo unspecified) | . | . | . | . | 17 | .
CCc1ccc([C@@H]2C[C@H]3[C@@H](CN2S(=O)(=O)c2ccc(C)cc2)C(=O)C[C@@H](c2ccc(C)cc2)N3S(=O)(=O)c2ccc(C)cc2)cc1 | . | . | 34* | . | . | -20
Cc1ccc(S(=O)(=O)N2[C@@H](c3ccccc3)C(C(=O)O)=CC[C@H]2c2ccc(C(C)C)cc2)cc1 | 133* | -1 | 30* | . | . | 2
CCN(Cc1cc(=O)n2ccsc2n1)c1cccc2ccccc12 | 178* | -4 | 54* | 1 | -4 | -4
O=C(CC12CC3CC(CC(C3)C1)C2)NN=Cc1ccncc1 | . | . | . | . | 8 | .
SMILES | PfHsp40 rescue | Mtb betalactam | CCHF vOTU inh-1 | RecA intein inh | Mtb hypoxia inh | CCHF vOTU inh-2
C[n+]1c2cc(N)ccc2cc2ccc(N)cc21 | 228* | . | 88* | . | . | 54*
Cc1c(P(=S)(c2ccccc2)c2ccccc2)[n+]2ccccc2n1C | -1 | . | -2 | 2 | -1 | .
Cc1cc2[nH]c3c4ccccc4nc(C)c3c2cc1C | 4 | . | -25 | . | . | .
CC(/C=C/c1ccco1)=NNC(=O)C(O)c1ccccc1 (stereo unspecified) | . | . | . | . | -1 | .
Cc1ccc(NS(=O)(=O)c2ccc(-c3cnc(C4CC4)o3)cc2)cc1 | 0 | -1 | 11 | -8 | 6 | .
Cc1nc(-c2ccc(S(=O)(=O)Nc3cccc(S(N)(=O)=O)c3)s2)cs1 | 0 | -2 | 1 | -1 | -8 | .

Compound activity (PubChem)
